The values that follow come from PubChem BioAssay (NCI).

Assay [1] is described as follows: NCI Yeast Anticancer Drug Screen. Data for the rad50 strain (AID 155).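 Note: 0% = growth of vehicle-only cultures of the same strain.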 The settings on record: S. cerevisiae rad50 strain growth inhibition; at 50.0 µM; hits give high values. The method, boiled down:
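Compounds were tested on a yeast strain with an engineered DNA damage repair alteration; the reported value is growth inhibition normalised to vehicle treatment.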

The nature of assay [2]: NCI Yeast Anticancer Drug Screen. Data for the mec2-1 strain (AID 157). The settings on record: S. cerevisiae mec2-1 strain, at 50.0 µM, hits give high values. The method in brief:
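mec2-1 yeast strain, carrying an alteration in DNA damage repair or cell cycle control, was exposed to compounds; growth inhibition was measured relative to vehicle-treated controls.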

A short description of assay [3]: NCI Yeast Anticancer Drug Screen. Data for the sgs1 mgt1 strain (AID 161).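 Note: 0% = growth of cultures given vehicle only.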 The settings on record: S. cerevisiae sgs1 mgt1 strain, at 50.0 µM, hits give high values. The method in brief:
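Compounds are added to genetically altered yeast, and growth is compared with cultures given vehicle alone to give percent inhibition.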

A short description of assay [4]: NCI Yeast Anticancer Drug Screen. Data for the cln2 rad14 strain (AID 165).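 Note: 0% = growth equal to vehicle treated cultures.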 The settings on record: S. cerevisiae cln2 rad14 strain, at 50.0 µM, hits give high values. The method in brief: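 Yeast carrying cln2 and rad14 alterations (cell cycle control and DNA damage repair) were exposed to compounds. Growth inhibition was measured against vehicle-treated controls.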

The nature of assay [5]: NCI Yeast Anticancer Drug Screen. Data for the bub3 strain (AID 167). The settings on record: S. cerevisiae bub3 mutant strain, at 50.0 µM, hits give high values. The method, boiled down: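 Growth of a checkpoint-deficient yeast mutant is measured after compound exposure. Values represent inhibition relative to vehicle.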
The nature of assay [6]: NCI Yeast Anticancer Drug Screen. Data for the mlh1 rad18 strain (AID 175). The settings on record: S. cerevisiae mlh1 rad18 strain growth inhibition; at 50.0 µM; hits give high values. The method in brief:
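Growth inhibition of the yeast strain was measured after compound exposure and expressed relative to vehicle-treated controls. The strain carries defined defects in DNA damage repair.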

The panel holds about 79,000 compounds, 15% with a hit somewhere; the sample as a whole holds those more often. Values without a mark were called inactive. Activity calls are given as the source filed them. Cut-off read from the data, not from the text of the source: active = growth inhibition above about 70%; inactive = the rest.

Take `O=[N+]([O-])/C(N=Nc1ccc2ccccc2c1Br)=N/Nc1ccc2ccccc2c1Br`: the growth inhibition in assay [1] was 34.5%; in assay [2], 5.85%; in assay [3], 19.4%; in assay [4], -2.85%; in assay [5], -0.2%; in assay [6], 13.2%.
On to `ClC1CC[N-]CC1.ClC1CC[N-]CC1.O=C(O)CC(=O)O.[Pt+2]`, for which the growth inhibition is 53.2% in assay [1]; 55.4% in assay [2]; 68.5% in assay [3]; -23.4% in assay [4]; 23.4% in assay [5]; 45.5% in assay [6].
As for `CC1(C)C=C(C(Br)c2cccc(Cl)c2)C(=O)c2ccccc21` (stereo not given), the growth inhibition in assay [1] is 98.3% (active); in assay [2] it was 99.6% (active); in assay [3], 99.8% (active); in assay [4], 99% (active); in assay [5], 98.8% (active); in assay [6], 99.3% (active).
On to `Cc1cc(CN2CCCCC2)c(O)c(CN2CCCCC2)c1`, for which the growth inhibition was -4.3% in assay [1]; -18.9% in assay [2]; -13.4% in assay [3]; -0.2% in assay [4]; -29.4% in assay [5]; -7.05% in assay [6].
For the compound `Clc1ccc(-c2cc(-c3cc(-c4ccc(Cl)cc4Cl)n[nH]3)[nH]n2)c(Cl)c1`, the growth inhibition is 14.2% in assay [1]; 1.75% in assay [2]; -5.3% in assay [3]; 20.6% in assay [4]; 9.9% in assay [5]; 8.55% in assay [6].
Turning to `Nc1cc(C(=O)O)cc2ccccc12`, the growth inhibition in assay [1] is 14.8%; in assay [2] it was -5.35%; in assay [3], 0.1%; in assay [4], -7.95%; in assay [5], -2.95%; in assay [6], 26.6%.
Regarding `CN(CC1NCCCC1O)C12CC3CC(CC(C3)C1)C2` (stereo not given), the growth inhibition is 0.5% in assay [1]; -6.65% in assay [2]; 12.4% in assay [3]; 12% in assay [4]; 7% in assay [5]; -4.35% in assay [6].
With `O=C(Oc1c([N+](=O)[O-])cc(-c2ccccc2)cc1[N+](=O)[O-])c1ccccc1`, the growth inhibition in assay [1] is 22.7%; in assay [2] it was 18.1%; in assay [3], 9.05%; in assay [4], 13.1%; in assay [5], 20.1%; in assay [6] it was 35.6%.
Turning to `O=C(NCCO)c1cc2ccccc2cc1O`, the growth inhibition in assay [1] is -1.9%; in assay [2], -25.3%; in assay [3], -10.4%; in assay [4] it was -3.5%; in assay [5] it was -17.9%; in assay [6] it was 7.55%.
In the case of `O=C(c1ccccc1)c1cc(Br)c2cccc3c2c1CC3`, the growth inhibition in assay [1] was 11.6%; in assay [2], -7.6%; in assay [3], -1.5%; in assay [4], 14.3%; in assay [5], 20.4%; in assay [6] it was -3%.
Take `O=C(OC(=O)c1cccc(Br)c1)c1cccc(Br)c1`: the growth inhibition in assay [1] is 10.2%; in assay [2] it was -10.5%; in assay [3], 26%; in assay [4], 34.8%; in assay [5], -5.7%; in assay [6], 1%.
As for `CCN(CCOC(=O)Nc1cccc(C(C)=O)c1)c1ccccc1`, the growth inhibition in assay [1] is 91.2% (active); in assay [2] it was 96.5% (active); in assay [3], 97.5% (active); in assay [4], 76.2% (active); in assay [5] it was 92.1% (active); in assay [6], 88.2% (active).
For `CCOC(=O)CCC(NC(=O)c1ccc(Nc2cnc3ccc(C(F)(F)F)cc3n2)cc1)C(=O)OCC` (stereo not given), the growth inhibition in assay [1] was 24.3%; in assay [2] it was 6.45%; in assay [3], 12.2%; in assay [4] it was 14.1%; in assay [5], 19.9%; in assay [6], -23.8%.
With `Clc1cccc(Cl)c1/C=N/Nc1nnc(N/N=C/c2c(Cl)cccc2Cl)c2ccccc12`, the growth inhibition was 18.8% in assay [1]; 23.4% in assay [2]; 56.3% in assay [3]; 31.5% in assay [4]; -1.4% in assay [5]; 34.4% in assay [6].
On to `Brc1ccc2c(c1)C1(c3cc(Br)ccc3-2)c2cc(Br)ccc2-c2ccc(Br)cc21`, for which the growth inhibition is 2.45% in assay [1]; -5.9% in assay [2]; -13.7% in assay [3]; 22.7% in assay [4]; 5.25% in assay [5]; 3.95% in assay [6].
As for `CC(C)(Oc1ccc(/C=C/C(=O)c2ccccc2)cc1)C(=O)Nc1c(Cl)cccc1Cl`, the growth inhibition in assay [1] was -6.6%; in assay [2] it was -46.6%; in assay [3], -3.15%; in assay [4], -65.5%; in assay [5], -13.1%; in assay [6] it was -1.45%.
Take `CN1CC(O)C(C(=O)NC23CC4CC(CC(C4)C2)C3)C1` (stereo not given): the growth inhibition in assay [1] was 30.8%; in assay [2], 4.15%; in assay [3] it was 11.8%; in assay [4], 14.1%; in assay [5], 10.4%; in assay [6], 30.2%.
For the compound `Cn1c(=O)oc2cc([N+](=O)[O-])c(Cl)cc21`, the growth inhibition in assay [1] was -2.9%; in assay [2] it was 4.25%; in assay [3] it was -0.85%; in assay [4] it was -1.35%; in assay [5] it was -6.6%; in assay [6], 6.75%.
As for `CCCCCCNC1=C(OC)C(=O)C(NCCCCCC)=C(OC)C1=O`, the growth inhibition in assay [1] is -7.4%; in assay [2] it was 7.9%; in assay [3], 2.1%; in assay [4] it was -54.9%; in assay [5], 8.5%; in assay [6], -13.6%.
As for `C/C(CCc1cccc([N+](=O)[O-])c1)=N\NC(N)=O`, the growth inhibition is -19.1% in assay [1]; -10.5% in assay [2]; -6.5% in assay [3]; -1.95% in assay [4]; 7.4% in assay [5]; -29.5% in assay [6].
